# Data from the supplement of paper PMC11417369.
# ± gives the standard deviation of the averaged measurements. Whole data set: some 25,000 sequences, median “ln(normalized median fluorescence intensity)” near 7.9, cut for the highest 2% near 11. This is one part of a sample in which the highest values are shown more often than they occur.
# Tested on: PfAP2-I AP2 domain 3 (GST-tagged)
# Assay: gcPBM binding intensity (ln(normalized median fluorescence intensity)); higher = stronger DNA binding
# Outline: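 Each value is the highest Masliner-normalised natural-log median intensity across replicate spots of either orientation of a probe. The probes were primer-extended double-stranded 36-bp intergenic genomic sequences on an Agilent 4 × 180k array, alongside negative controls, exposed for 1 h to GST-tagged P. falciparum DNA-binding domains expressed in E. coli. Bound protein was picked up with Alexa488 anti-GST antibody and scanned at 488 nm.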
row,Sequence,gcPBM binding intensity (ln)
1,GTCAACTTGTGATAAGTGCATATATATAATAAAATG,9.875 ± 0.078
2,TTCATTTTTTGCTTTCAACACACATACAATATATAT [CACACA_site9369],8.01 ± 0.49
3,TTATAAAAAAAAAAAAAAAAAAAAACCAATATAATA [CACACA_negctrl_site968],7.3 ± 0.48
4,ATATATCCAATATATATATATATATATATATATATA [CACACA_negctrl_site160],9.2 ± 0.67
5,TATATAATATATATAGTGCATAAGTTCAAAAGAATA [GTGCAC_site9805],9.95 ± 0.16
6,TCCGCATGTACATGGGTGCACATAACACCCATTTAA [GTGCAC_site9881],10.4 ± 0.44
7,AAATTAGACTATAATACACACATAAAAAAAAAATCA [CACACA_site7672],7.79 ± 0.4
8,TTAACATAAATATATACACACCAATGATGGCATTTA [CACACA_site4952],7.51 ± 0.52
9,AATATAATATAATGCACACATAAAACAAAAAAAAAA [CACACA_site3012],11 ± 0.86
10,TGAATATTTCTATATACACACATATAAATATAAATA [CACACA_site7593],7.55 ± 0.31
11,ATAAAATAAAACAACACACACGAATGTATAAATATA [CACACA_site4643],7.66 ± 0.66
12,TATATTATTATATATTGTACTTTTTATATTTGCATT [XGTACX_site2978],7.72 ± 0.49
13,ATATATATATTAAAGGTGCACAAATAAATATATACA [GTGCAC_site9532],11.54 ± 0.035
14,GTTCATAAATTAAACACACACACACCCCTGGATACC [CACACA_site3331],9.115 ± 0.021
15,TAATATTTTAATTGTGTGCACATTAATATTATAAAA,10.1 ± 0.16
16,ATAGATATACATATCACACATATATATATATATATA [CACACA_site4985],9.19 ± 0.65
17,ATGTGATAGAAGTACACACACATATGTATTTATAAT [CACACA_site5075],7.84 ± 0.59
18,AATTTGTAAAATAAGGTGCGTATAAAAAATTATATT [GTGCAC_site9676],9.71 ± 0.2
19,TTTTTCCTATTTTTAGTGCACATATAAATAAATAAA [GTGCAC_site9821],11.6 ± 0.23

row,Sequence,gcPBM binding intensity (ln)
1,ATGAATACAAAATTATACAAAATTATCAAAAGTATG [CACACA_negctrl_site1453],7.5 ± 0.49
2,TTTGTTCTTTTTGAAGTGCACTGAAATATAACAAAA,11.3 ± 0.16
3,TAATATATAACGTGCACACACACATCTACGTATGAA [CACACA_site5080],10.82 ± 0.099
4,CATATAAGAATCTTCTGTACTTATAAGAAAAGACAT [XGTACX_site8135],7.89 ± 0.48
5,TTATATTATATATATAGTACACATGTAATATTTCAA [XGTACX_site1791],7.76 ± 0.35
6,TATGTGTGCAAAAACTGTACACATTAAAGGTATATA [XGTACX_site7627],9.32 ± 0.28
7,TAAATCATTTATTAAGTGCAATATTCTTTTTGAGAT,10.3 ± 0.28
8,TACTTATTTGATTGGGTGCATATATATAGTATGTAT [GTGCAC_site9845],11 ± 0.73
9,ATAATAAAAAAAAATGCACACATATATATATATATA [CACACA_site8766],9.59 ± 0.47
10,TATATTTATGTATATGTGCACATAAATTTAAGAATG [GTGCAC_site9512],9.68 ± 0.19
11,TGTCATGATACATACACACACATACACATACACATA [CACACA_site2135],8.05 ± 0.42
12,ATATATATATATTACACACACACAAAAAAAATAAAG [CACACA_site118],9.07 ± 0.18
13,TATGGGTTTATATAGGTGCAATATATGTATATATAA,11.2 ± 0.59
14,TTAATAATTAATTATAGTACACATTTATATTAATAA [XGTACX_site190],7.915 ± 0.064
15,GGAAAATTATCAATAGCATGCAAAATGTGAATATTA [TGCATGCA_site901],7.61 ± 0.7
16,CAATTTTACTCATAAACACACATATATATGTTATTA [CACACA_site3152],7.66 ± 0.53
17,TCCATATGCAAACTGGTGCACAAGTAGCTTTTATAT,11.15 ± 0.028
18,TTATATTTAGTATATGCACACTTTATGTTTGTTATT [CACACA_site5163],9.29 ± 0.21
19,TATATCATTATATAAACACACAATATGTTTTTTATA [CACACA_site3781],7.42 ± 0.54

row,Sequence,gcPBM binding intensity (ln)
1,AATCATAAACATTATGCACACAAAAATAAAAAAAAA [CACACA_site8289],9.81 ± 0.11
2,AATATCATTATATAAGTGCATTTTTTAAAAGATAAA [GTGCAC_site9479],9.04 ± 0.22
3,AATTTTCATTTTAGAAGTACACACAAAAAATAAAAT [XGTACX_site4426],8.13 ± 0.22
4,TACACCCATAGACACACACACACGCATAAAAAAAAA [CACACA_site8428],8.36 ± 0.34
5,GAAATAATTCGATGTGCATGTAACGTTTCCCCAAAG [TGCATGCA_site122],8.58 ± 0.54
6,AAGAAGAGTTATTGTAGTACATTTTTAAATGTAATA [XGTACX_site7664],7.73 ± 0.34
7,ATTTTCTTTCTATGCACACGCACGTATTTGCACCCA [CACACA_site3350],11.5 ± 0.39
8,TTGTTTTGGATTATCACACATATAATATATACTCAT [CACACA_site4780],7.82 ± 0.68
9,ATGATGTCTTTATATTGTACATATATGAAGACGTTA [XGTACX_site7751],7.79 ± 0.29
10,GTTTTAACAAAATTAGTGCATTTATCAATTATATAA,10.5 ± 0.14
11,TCCTTATATTTGCACACACACACAAGAAAATGAAAA [CACACA_site6613],10.3 ± 0.54
12,TTTTAGCTATTTTAATATAATGAAGCAAAAAATAAA [TGCATGCA_negctrl_site576],7.82 ± 0.085
13,ATTAATATATAACGTGCACACACACCGTTACGTATG [CACACA_site8543],10.3 ± 0.35
14,CATTAATTTAATAAATGTACATAAAATATATATTAT [XGTACX_site8085],7.89 ± 0.36
15,ATTTATATATATATAGGTACACATATTTATATATAA [XGTACX_site8487],7.58 ± 0.41
16,TAATTTTCAATAATTTGTACATAATTTTTATAAATT [XGTACX_site8133],7.49 ± 0.3
17,TACTATTATAAATATGTGCACTTCAATAATATACTA,10.4 ± 0.11
18,CACATTAATTTTTGGGTGCACTTGGGAAATTTTGGT,10.9 ± 0.51
19,TATTTCACTTTTTGTCTGCACTAAAATTTTATGGTA,9.46 ± 0.32
